Records with an inconclusive call do not appear. A call without a number means that no potency is given here. Activity calls are given as the source filed them. Calls come from the whole dose curve; as a rule, active = well fitted cell-killing curve with a large enough effect in the repeat runs; inconclusive = weak or mixed curves, or effect the other way; inactive = flat fitted curve, though single readings scatter.
Potency is the fitted concentration of half-maximal effect.

This assay can be described thus: qHTS assay to identify small molecule antagonists of the constitutive androstane receptor (CAR) signaling pathway - cell viability counter screen (AID 1224837). Note: nearly all actives have a fitted effect of over 45% in size. The settings on record: HepG2-CYP2B6-hCAR viability, CellTiter-Fluor, 23 h, co-treated with 50 nM CITCO; series mostly up to 92.4 µM. The source says: National Center for Advancing Translational Sciences [NCATS]
NIH Chemical Genomics Center [NCGC]
U.S. Environmental Protection Agency [EPA]
National Institutes of Environmental Health Sciences [NIEHS]
National Toxicology Program [NTP]
U.S. Food and Drug Administration [FDA]
The constitutive androstane receptor (CAR) is a nuclear receptor which regulates multiple drug metabolizing enzymes (DMEs) and transporters. Activating CAR will generally increase the transcription and subsequent translation of CYP2B6 and CYP3A4. These two DMEs represent about 50% of the drug metabolizing potential in the body. When CAR is deactivated, the metabolizing potential in the body will decrease, subsequently increasing the toxicity in the body or lowering the therapeutic potential of a pro-drug. Recently, there have also been studies performed indicating CARs role in energy metabolism and cancer therapy. Therefore, inhibiting CARs activity could have a potential effect on diabetes and cancer. Identifying environmental toxins and compounds which modulate CAR, through the use of the Tox21 10K compound collection, will be an important step in determining the toxicity and potential therapeutic effects these factors will have on the human body. To differentiate true CAR antagonists from cytotoxic substances, the assay is multiplexed with a cell viability assay.
Tox21 Assay Protocol Summary:
A double-stable (hCAR and CYP2B6-2.2kb) transfected cell line, derived from human hepatoma (HepG2) cells, was utilized for the duration of the quantitative high-throughput screens. The HepG2-CYP2B6-hCAR cells were dispensed at 2500 cells/4 uL/well in 1536-well white solid bottom plates using a Multidrop Combi. After the assay plates were incubated at 37 C/5% CO2 for 4 hrs, 23 nL of compounds at 15 concentrations (from 5-48 columns) or positive control (from 1 to 4 columns) were transferred to the assay plates using a Pintool station. One uL of CITCO (final concentration = 50 nM) was added, using a Flying Reagent Dispenser, inside each well. After a 23 hr incubation period at 37 C/5% CO2, 1 uL of CellTiter-Fluor reagent was added into each well of the assay plates using a Flying Reagent Dispenser. The fluorescence intensity in the plates was then measured using a ViewLux plate reader.
(In general: Quantitative high-throughput screening tests each substance at several concentrations.)
With `ClC/C=C/CCl`, the Potency entry is “inactive”. As for `CCCCCCCCCCC(CO)CCCCCCCC` (stereo not given), the Potency entry was “inactive”.

`O=C(O)CCCCCCCCCCCC(=O)O`: the Potency entry is “inactive”. The figure for `CN(C)CCCN1c2ccccc2Sc2ccc(Cl)cc21` is 54.5 µM (active); for `C=CCNCC=C` it is “inactive”; for `CCc1cccc2c3c([nH]c12)C(CC)(CC(=O)O)OCC3` (stereo not given) it is “inactive”.

Turning to `NCCOCCO`, the Potency entry is “inactive”. Take `CCCCCCOCCOCCO`: the Potency entry was “inactive”. `CC(=O)[C@H]1CC[C@H]2[C@@H]3CC=C4C[C@@H](O)CC[C@]4(C)[C@H]3CC[C@]12C`: the Potency entry is “inactive”. For the compound `CN(C)/N=N/c1nc[nH]c1C(N)=O`, the Potency result was “inactive”. With `CN(C)C` the entry was “inactive”. Regarding `C1COCCN1`, the Potency result was “inactive”. As for `Cc1ccc2c(c1)C(=O)OC2=O`, the Potency result is “inactive”. On to `CNC[C@H](O)c1ccc(O)c(O)c1`, for which the Potency result is “inactive”. Consider `O=C1CCc2ccccc2O1`, for which the Potency entry was “inactive”. Consider `Cc1ccc(S(=O)(=O)O)cc1C`, for which the Potency entry was “inactive”.

`C=C[C@H]1CN2CC[C@H]1C[C@H]2[C@H](O)c1ccnc2ccc(OC)cc12`: the Potency entry was “inactive”. In the case of `CN1CCOCC1`, the Potency result was “inactive”. On to `C=CC(=O)OCCCC`, for which the Potency result is “inactive”.

Turning to `O=[Se](O)O`, the Potency was 48.6 µM (active). For the compound `COC(=O)CC(=O)OC`, the Potency result is “inactive”. The entry for `C=C[Si](OCCOC)(OCCOC)OCCOC` is “inactive”. As for `CCCCCCCCCCCCCO`, the Potency result is “inactive”. Regarding `CC1(C)OC(=O)NC1=O`, the Potency result is “inactive”. Consider `c1ccc2c(c1)ccc1ncccc12`, for which the Potency result was “inactive”. With `[O-]/[N+](=N\O)c1ccccc1` the entry was “inactive”. Consider `IC(I)I`, for which the Potency result was “inactive”. `CC(=O)Nc1ccc2c(c1)Cc1cc(NC(C)=O)ccc1-2`: the Potency entry was “inactive”. Take `Cc1ccc(C(C)(C)C)cc1`: the Potency result is “inactive”. Turning to `[Na+]`, the Potency result is “inactive”. For the compound `CC/C(=C(/CC)c1ccc(O)cc1)c1ccc(O)cc1`, the Potency result was “inactive”. On to `C=C1C[C@H]2[C@@H]3C=C(C)C4=CC(=O)CC[C@]4(C)[C@H]3CC[C@]2(C)[C@@]1(OC(C)=O)C(C)=O`, for which the Potency result was “inactive”. Consider `CC/C=C\C/C=C\C/C=C\CCCCCCCC(=O)O`, for which the Potency entry was “inactive”. For the compound `Nc1ccc(O)c(N)c1`, the Potency result is “inactive”.

As for `COC(=O)C(C)Oc1ccc(Oc2ncc(C(F)(F)F)cc2Cl)cc1` (stereo not given), the Potency result is “inactive”. In the case of `O=C(O)c1cc(=O)[nH]c(=O)[nH]1`, the Potency entry is “inactive”. Take `CCO[Si](CCCNC(N)=O)(OCC)OCC`: the Potency result is “inactive”. For `Cc1ccc(C(C)(C)C)c(O)c1`, the Potency entry is “inactive”. On to `NC[C@H](O)c1ccc(O)c(O)c1`, for which the Potency entry is “inactive”. In the case of `CCCCCC1C(=O)CCC1CC(=O)OC` (stereo not given), the Potency entry is “inactive”.

(Values after PubChem BioAssay (Tox21).)
